# Bioassay records from PubChem.
# DT40 TDP1 CPT: growth inhibition of DT40 Tdp1-/-;hTDP1 cells with camptothecin (screen for TDP1 inhibitors); chicken DT40 Tdp1-/-;hTDP1 cells + 20 nM CPT, ATP luminescence, 48 h; Potency, µM (highest dose often 46.2 µM), inactives show top-dose activity change, negative = growth inhibition, actives largely listed as inhibitors; hit rate 12% among 420,000; AID 686979; also: % is scaled to controls: 0 for no effect and ±100 for the full control effect; nearly all actives have a fitted effect of over 55% in size
#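 Chicken DT40 Tdp1-/- cells complemented with human TDP1, 400 cells/well, exposed to compounds plus 20 nM camptothecin for at least 48 h at 37 C; viability read as ATP content by CellTiter-Glo luminescence.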
# TDP1 cell noCPT: qHTS for Inhibitors of human tyrosyl-DNA phosphodiesterase 1 (TDP1): qHTS in cells in absence of CPT; DT40 Tdp1-/- hTDP1 cells, no CPT, ATP luminescence, 48 h; Potency, µM (doses to about 46.2 µM), for the others: at the top dose activity change, negative = growth inhibition, most hits filed as inhibitors; hit rate 15% among 420,000; AID 686978, 2013; also: % is scaled to controls: 0 for no effect and ±100 for the full control effect; nearly all actives have a fitted effect of over 55% in size
#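 Camptothecin absent (DMSO only). Human TDP1-complemented DT40 knockout cells, 400 cells/well, 37 °C for minimum 48 hr; ATP measured via CellTiter-Glo, 30 min dark incubation, luminescence.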
# ClpP mod: qHTS Assay for Activators of ClpP. purified B. subtilis ClpP, FRET peptide cleavage, 20 min. Potency, µM (series often up to 57.5 µM), without a hit: top-dose activity change, negative = active. hit rate 1.9% among 340,000; active = well fitted falling curve with a large enough effect; inconclusive = small, poorly fitted or top-dose-only effect; inactive = no such curve, though single readings can be large or run the other way; also: the source files actives as falling curves though it sought activators and does not explain the sign; nearly all actives have a fitted effect of over 65% in size
#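 ClpP 10 microg/mL final, pH 8 Tris/KCl buffer with BSA, glycerol, Tween-20; compound pinned in; FRET-FV substrate; RT 20 min; Ex320/Em430; ΔFRET vs ADEP 5.8 microM, DMSO, no enzyme.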
# TDP1 block: TDP1 (human) enzyme inhibition. hit rate 0.28% among 350,000. recombinant TDP1, AlphaScreen DNA substrate cleavage. AID 485290. Q9NUW8. Potency, µM (doses to about 130 µM), without a hit: top-dose activity change, negative = inhibition, usual class: inhibitors; also: % is scaled to controls: 0 for no effect and ±100 for the full control effect; nearly all actives have a fitted effect of over 40% in size
# Target sequence (Q9NUW8 whole entry, looked up): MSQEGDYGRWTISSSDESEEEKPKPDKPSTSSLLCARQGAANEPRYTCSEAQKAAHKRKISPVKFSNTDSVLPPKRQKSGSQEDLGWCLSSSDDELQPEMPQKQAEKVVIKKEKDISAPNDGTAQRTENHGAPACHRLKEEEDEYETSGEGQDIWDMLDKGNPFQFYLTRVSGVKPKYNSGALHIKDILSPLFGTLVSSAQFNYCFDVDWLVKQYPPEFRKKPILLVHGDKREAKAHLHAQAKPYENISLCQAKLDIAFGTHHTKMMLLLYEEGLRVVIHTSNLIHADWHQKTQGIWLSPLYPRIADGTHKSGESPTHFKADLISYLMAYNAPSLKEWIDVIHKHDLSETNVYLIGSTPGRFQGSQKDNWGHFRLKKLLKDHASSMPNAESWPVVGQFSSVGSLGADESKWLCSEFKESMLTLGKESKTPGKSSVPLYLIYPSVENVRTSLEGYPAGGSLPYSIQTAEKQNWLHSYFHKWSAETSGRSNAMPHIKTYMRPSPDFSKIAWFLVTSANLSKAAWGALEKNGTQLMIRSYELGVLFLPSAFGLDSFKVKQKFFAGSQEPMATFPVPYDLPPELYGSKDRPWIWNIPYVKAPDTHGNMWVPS
#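 Tdp1 1 nM final; 15 min RT w/ cpd; substrate 15 nM, 5 min; beads 10 ug/ml, 10 min; AlphaScreen read. Neg ctrl: no enzyme.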
# An asterisk follows results filed as active; ? = inconclusive; nt = no result given; [ ] = dose if it differs, or a comment. Shown are actives, neighbours in structure and some others; about 17% of the full set was active somewhere. Unless noted, calls follow the shape of the dose curve; as a rule, active = well fitted curve in the direction sought with a large enough effect; inconclusive = small, poorly fitted or top-dose-only effect, or another doubt; inactive = no such curve, though single readings can be large; an effect the other way counts as inactive or inconclusive. Potency is read from the fitted curve at half-maximal effect.
SMILES,DT40 TDP1 CPT,TDP1 cell noCPT,ClpP mod,TDP1 block
C/C(=N\NC(N)=S)c1ccc2c(c1)OCCO2,-23%,?,-1%,1%
O=c1cc(COc2ccccc2Cl)nc2scc(-c3ccccc3)n12,?,?,-3%,-6%
C#CCOCCOCCOCCNc1nc(N2CCN(C(=O)CCCCCCCCCCNC(=O)[C@H](CO)n3cc(CCCSC)nn3)CC2)nc(N2CCN(C(=O)CCCCCCCCCCNC(=O)[C@H](CO)n3cc(CCCSC)nn3)CC2)n1,8.2µM*,6.5µM*,0%,-7%
Nc1ncncc1-c1ccc2ccccc2c1,-23%,?,-7%,5%
COC1CC(NC(C)=O)C(OC(=O)c2ccccc2)C(CBr)O1 (centres undefined),-12%,-11%,1%,nt
CC1C(=O)N(Cc2ccc(F)cc2)c2ccccc2N1C(=O)c1c(F)cccc1F (centres undefined),16µM*,?,2%,nt
COc1cc(C2C3=C(COC3=O)Oc3cc4c(cc32)OCO4)ccc1O (centres undefined),0.82µM*,0.58µM*,-6%,nt
CCSc1nnc2ccc(-c3ccco3)nn12,-1%,1%,2%,-2%
O=C(Nc1ccc(Cl)cn1)c1cccc2ccccc12,5.2µM*,5.8µM*,1%,nt
Nc1nc2c(nc(SCc3ccccc3Br)n2C2OC(CO)C(O)C2O)c(=O)[nH]1 (centres undefined),1%,-21%,nt,6%
NC1C(N)C(N)C1N (centres undefined),8%,-14%,-1%,nt
CC(=O)N1CCC(N(C(=O)Nc2ccc(C)c(F)c2)C(C)C)CC1,3%,-2%,-3%,6%
O=c1c2ccccc2ncn1Cc1ccc(Cl)cc1,-23%,-12%,-4%,0%
CCN(CC)S(=O)(=O)c1ccc2oc(Nc3ccc4c(c3)OCCO4)nc2c1,16µM*,23µM*,1%,5%
COc1cc(Cl)ccc1NC(=O)COc1ccccc1C(=O)N1CCN(c2ccc(O)cc2)CC1,23µM*,23µM*,-1%,4%
CCN(CC)CCCNC(=O)c1nn(C)c2c1CSc1ccccc1-2,?,?,-1%,3%
Cc1cc(C)nc(NC(=O)c2c(-c3c(Cl)cccc3Cl)noc2C)n1,-22%,?,-1%,-6%
Cc1ccc(NS(=O)(=O)c2ccc(C(=O)NNC(=O)c3ccccc3O)cc2)cc1,?,23µM*,0%,nt
COc1ccc(N2CCN(C(=O)c3cnc(N4CCOCC4)c4ccccc34)CC2)cc1,?,23µM*,-10%,7%
C/C(=N\NC(=S)NCCc1ccccc1)c1ccc(C)cc1,?,18µM*,-2%,0%
CC(=O)N1CCc2cc(CNS(=O)(=O)c3ccc(Br)s3)ccc21,?,21µM*,2%,3%
COc1ccc(NC(=O)C(=O)NCC(c2cccnc2)N2CCc3ccccc32)cc1OC (centres undefined),?,21µM*,1%,3%
COC(=O)C1=CN(c2ccc(C(C)(C)C)cc2)C(N)=C(C#N)C1c1ccc(OC)cc1 (centres undefined),?,?,-11%,nt
O=S(=O)(/C=C/c1cccc(Br)c1)N1CCOCC1,-20%,21%,2%,0%
CCc1ccccc1NC(=O)CSc1nnc(-c2ccc(OC)cc2)s1,9%,-20%,-5%,2%
SMILES,DT40 TDP1 CPT,TDP1 cell noCPT,ClpP mod,TDP1 block
Cc1cccc(-c2c3c(=O)n(C)c(=O)n(C)c3cn2-c2cc(N)c(Cl)cc2Cl)c1,5.8µM*,3.7µM*,?,11%
Cc1ccc(NC(=S)NNC(=S)Nc2cccc(C(F)(F)F)c2)cc1,?,29µM*,nt,4%
N#Cc1ccccc1COC(=O)c1ccc2c(c1)OCCO2,?,-10%,nt,89µM*
Cc1ccc(-c2[nH]c3cc(C(N)=O)ccc3c(=O)c2O)cc1,?,18µM*,-8%,-1%
Fc1ccc(Br)cc1C1C=C(c2ccc(Br)cc2)Nc2nnnn21 (centres undefined),?,23µM*,-6%,9%
CC(=O)Nc1cc[n+](C(C)C(=O)c2ccc(Cl)cc2)cc1 (centres undefined),16µM*,16µM*,nt,-1%
Cc1ccc(Nc2nc(C)cc(C)c2C#N)c(C)c1,?,-6%,-3%,nt
COc1ccccc1Nc1nnc(SCc2cc(=O)n3cc(C)ccc3n2)s1,?,?,nt,0%
Cc1cc(=O)oc2cc(OCC(=O)Nc3nccs3)ccc12,2%,-28%,4%,1%
COc1ccc2cnn(-c3ccc(C)cc3)c(=O)c2c1OC,15µM*,21µM*,-2%,1%
CCOC(=O)C1=C(COc2ccc(F)cc2Cl)NC(=O)NC1c1cc(C)ccc1C (centres undefined),?,21µM*,-1%,-2%
CS(=O)(=O)c1ncc(Cl)c(C(=O)Nc2c(C(=O)c3ccc(Cl)cc3)oc3ccccc23)n1,?,3%,-2%,0%
CCOC(=O)c1ccccc1NC(=O)Cn1c(=O)n(CCC(=O)N2CCc3ccccc3C2)c(=O)c2ccccc21,21µM*,8.2µM*,4%,8%
COc1ccc(S(=O)(=O)N2CCc3ccccc32)cc1C(=O)O,2%,-3%,-4%,nt
Cc1ccccc1NC(=O)c1ccc(F)c(S(=O)(=O)N(C)C2CCCCC2)c1,-48%,?,-4%,5%
CCOC(=O)Cn1c(C)cc(COC)c(C#N)c1=O,-2%,5.2µM*,4%,0%
CS(=O)(=O)c1ccc(-c2cnc3c(NC=O)cc(-c4ccsc4)cn23)cc1,23µM*,18µM*,5%,nt
O=C(O)CC(NS(=O)(=O)c1ccc(Cl)s1)c1ccccc1 (centres undefined),1%,28%,-4%,-2%
Nc1ccn(C2OC(CCl)C(O)C2O)c(=O)n1 (centres undefined),2.6µM*,3.7µM*,-1%,nt
O=C(NC(=S)Nc1ccccn1)c1cccc([N+](=O)[O-])c1,?,18µM*,nt,2%
COC(=O)c1ccccc1NC(=O)Cn1cc(S(=O)(=O)Cc2ccccc2F)c2ccccc21,15µM*,21µM*,38%,2%
COc1ccc(-c2cc(=O)n(-c3nc4ccccc4[nH]3)[nH]2)cc1,35µM*,-78%,19%,10%
COc1ccc(OC)c(-c2ccnc(-n3ncc(C(=O)NC(C)(C)CO)c3C3CC3)n2)c1,-3%[9.04 µM],-14%,nt,nt
COCCCNC(=O)CC(NS(=O)(=O)c1ccc(C)cc1)c1ccc(OC)cc1 (centres undefined),-5%,-1%,0%,0%
COc1ccccc1N1CCN(CCN2C(=O)C3CCCCN3C2=O)CC1 (centres undefined),1%,-8%,32µM*,4%
COc1cccc(S(=O)(=O)Nc2ccc(C(O)(C(F)(F)F)C(F)(F)F)cc2)c1,16µM*,16µM*,2%,nt
C[C@@H]1CNC(=O)c2c(C(=O)NC3CCN(C(=O)OC(C)(C)C)CC3)ncn21,-1%,-5%,-1%,nt
COCCNC(=O)C1(C)CCN(C(=O)c2ccc(SC(F)(F)F)cc2)C1 (centres undefined),0%,-14%,-3%,nt
